# The campaign covered roughly 5,500 compounds. About 2,000 (36%) were called active. Roughly 18% stayed inconclusive and do not appear here. The list shows a part of the results. Unmarked numbers belong to inactive results. No stated cut-off is given here; in the data, active means normalized growth mostly below about 0.91 (no sharp cut-off); inconclusive means no clear call, values can overlap the other calls; inactive means mostly above about 0.92.
# Assay: chemical genetic growth profiling, strain panel (AID 1159580);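 further: tested at 20 µM; growth read once vehicle control cultures reached saturation at 30 °C; 1 = growth at the plate median or of vehicle wells; lower values mean less growth of the strain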
# Details: growth OD
structure (smiles),measurement,setting,value
O=C1C=C(O)c2ccccc2C1=O,normalized growth,"S. cerevisiae deletion strains, locus YJR043C, strain POL32, active compounds read low",1.01
same,normalized growth,"S. cerevisiae deletion strains, locus YJR066W, strain TOR1, active compounds read low",0.825 (active)
same,normalized growth,"S. cerevisiae deletion strains, locus YKL009W, strain mrt4, active compounds read low",1.04
same,normalized growth,"S. cerevisiae deletion strains, locus YKL068W, active compounds read low",0.942
same,normalized growth,"S. cerevisiae deletion strains, locus YKL085W, strain MDH1 (second series), active compounds read low",0.947
same,normalized growth,"S. cerevisiae deletion strains, locus YKL085W, strain MDH1, active compounds read low",0.947
same,normalized growth,"S. cerevisiae deletion strains, locus YKL160W, strain elf1, active compounds read low",0.912
same,normalized growth,"S. cerevisiae deletion strains, locus YKR001C, strain vps1, active compounds read low",0.9
same,normalized growth,"S. cerevisiae deletion strains, locus YKR026C, strain gcn3, active compounds read low",0.919 (active)
same,normalized growth,"S. cerevisiae deletion strains, locus YKR091W, strain srl3, active compounds read low",0.961
same,normalized growth,"S. cerevisiae deletion strains, locus YLL001W, strain dnm1, active compounds read low",0.937
same,normalized growth,"S. cerevisiae deletion strains, locus YLL026W, active compounds read low",0.952
same,normalized growth,"S. cerevisiae deletion strains, locus YLL041C, strain sdh2, active compounds read low",0.939
same,normalized growth,"S. cerevisiae deletion strains, locus YLR027C, strain aat2, active compounds read low",0.935
same,normalized growth,"S. cerevisiae deletion strains, locus YLR039C, strain RIC1, active compounds read low",0.71
same,normalized growth,"S. cerevisiae deletion strains, locus YLR058C, strain SHM2, active compounds read low",0.949
same,normalized growth,"S. cerevisiae deletion strains, locus YLR102C, strain apc9, active compounds read low",0.982
same,normalized growth,"S. cerevisiae deletion strains, locus YLR113W, strain HOG1, active compounds read low",0.867
same,normalized growth,"S. cerevisiae deletion strains, locus YLR221C, strain rsa3, active compounds read low",0.925
same,normalized growth,"S. cerevisiae deletion strains, locus YLR258W, strain gsy2, active compounds read low",0.944
same,normalized growth,"S. cerevisiae deletion strains, locus YLR262C, strain YPT6 (second series), active compounds read low",0.738 (active)
same,normalized growth,"S. cerevisiae deletion strains, locus YLR262C, strain YPT6, active compounds read low",0.82
same,normalized growth,"S. cerevisiae deletion strains, locus YLR268W, strain sec22, active compounds read low",0.923
same,normalized growth,"S. cerevisiae deletion strains, locus YLR320W, strain mms22, active compounds read low",0.949
same,normalized growth,"S. cerevisiae deletion strains, locus YLR330W, strain CHS5, active compounds read low",0.959
same,normalized growth,"S. cerevisiae deletion strains, locus YLR342W, strain FKS1 (second series), active compounds read low",1.04
same,normalized growth,"S. cerevisiae deletion strains, locus YLR342W, strain FKS1, active compounds read low",0.948
same,normalized growth,"S. cerevisiae deletion strains, locus YLR357W, strain rsc2, active compounds read low",0.932
same,normalized growth,"S. cerevisiae deletion strains, locus YLR370C, strain arc18, active compounds read low",0.941
same,normalized growth,"S. cerevisiae deletion strains, locus YLR371W, strain rom2, active compounds read low",0.966
same,normalized growth,"S. cerevisiae deletion strains, locus YLR384C, strain iki3, active compounds read low",0.971
same,normalized growth,"S. cerevisiae deletion strains, locus YLR418C, strain cdc73, active compounds read low",0.894
same,normalized growth,"S. cerevisiae deletion strains, locus YML016C, strain PPZ1, active compounds read low",0.956
same,normalized growth,"S. cerevisiae deletion strains, locus YML032C, strain rad52, active compounds read low",0.907
same,normalized growth,"S. cerevisiae deletion strains, locus YML120C, strain ndi1, active compounds read low",0.93
same,normalized growth,"S. cerevisiae deletion strains, locus YML124C, strain tub3, active compounds read low",0.964
same,normalized growth,"S. cerevisiae deletion strains, locus YMR058W, strain fet3, active compounds read low",0.872 (active)
same,normalized growth,"S. cerevisiae deletion strains, locus YMR078C, strain ctf18, active compounds read low",0.989
same,normalized growth,"S. cerevisiae deletion strains, locus YMR125W, strain sto1, active compounds read low",0.954
same,normalized growth,"S. cerevisiae deletion strains, locus YMR129W, active compounds read low",0.937
same,normalized growth,"S. cerevisiae deletion strains, locus YMR205C, strain PFK2, active compounds read low",0.994
same,normalized growth,"S. cerevisiae deletion strains, locus YMR223W, strain ubp8, active compounds read low",0.944
same,normalized growth,"S. cerevisiae deletion strains, locus YMR231W, strain pep5, active compounds read low",0.919 (active)
same,normalized growth,"S. cerevisiae deletion strains, locus YMR307W, strain GAS1, active compounds read low",0.863
same,normalized growth,"S. cerevisiae deletion strains, locus YNL067W, strain RPL9B, active compounds read low",0.966
same,normalized growth,"S. cerevisiae deletion strains, locus YNL071W, strain lat1, active compounds read low",0.945
same,normalized growth,"S. cerevisiae deletion strains, locus YNL128W, strain TEP1, active compounds read low",0.974
same,normalized growth,"S. cerevisiae deletion strains, locus YNL183C, strain NPR1, active compounds read low",0.884
same,normalized growth,"S. cerevisiae deletion strains, locus YNL209W, strain ssb2, active compounds read low",0.941
same,normalized growth,"S. cerevisiae deletion strains, locus YNL233W, strain BNI4, active compounds read low",0.978
same,normalized growth,"S. cerevisiae deletion strains, locus YNL248C, strain rpa49, active compounds read low",0.951
same,normalized growth,"S. cerevisiae deletion strains, locus YNL250W, strain rad50, active compounds read low",0.953
same,normalized growth,"S. cerevisiae deletion strains, locus YNL271C, strain bni1, active compounds read low",0.941
same,normalized growth,"S. cerevisiae deletion strains, locus YNL298W, strain CLA4, active compounds read low",0.968
same,normalized growth,"S. cerevisiae deletion strains, locus YNL307C, strain MCK1, active compounds read low",0.968
same,normalized growth,"S. cerevisiae deletion strains, locus YNL322C, strain KRE1 (second series), active compounds read low",0.944
same,normalized growth,"S. cerevisiae deletion strains, locus YNL322C, strain KRE1, active compounds read low",0.971
same,normalized growth,"S. cerevisiae deletion strains, locus YNR049C, strain mso1, active compounds read low",0.958
same,normalized growth,"S. cerevisiae deletion strains, locus YNR052C, strain pop2, active compounds read low",0.941
same,normalized growth,"S. cerevisiae deletion strains, locus YOL006C, strain TOP1, active compounds read low",0.865
same,normalized growth,"S. cerevisiae deletion strains, locus YOL012C, strain htz1",0.668
same,normalized growth,"S. cerevisiae deletion strains, locus YOL147C, strain pex11, active compounds read low",0.955
same,normalized growth,"S. cerevisiae deletion strains, locus YOR001W, strain rrp6, active compounds read low",0.931
same,normalized growth,"S. cerevisiae deletion strains, locus YOR061W, strain CKA2, active compounds read low",0.979
same,normalized growth,"S. cerevisiae deletion strains, locus YOR069W, strain VPS5, active compounds read low",0.971
same,normalized growth,"S. cerevisiae deletion strains, locus YOR070C, strain gyp1, active compounds read low",0.956
same,normalized growth,"S. cerevisiae deletion strains, locus YOR080W, strain dia2, active compounds read low",0.951
same,normalized growth,"S. cerevisiae deletion strains, locus YOR083W, strain WHI5, active compounds read low",0.904
same,normalized growth,"S. cerevisiae deletion strains, locus YOR106W, strain vam3, active compounds read low",0.863 (active)
same,normalized growth,"S. cerevisiae deletion strains, locus YOR136W, strain idh2, active compounds read low",0.952
same,normalized growth,"S. cerevisiae deletion strains, locus YOR144C, strain elg1, active compounds read low",0.966
same,normalized growth,"S. cerevisiae deletion strains, locus YOR184W, strain ser1, active compounds read low",0.918
same,normalized growth,"S. cerevisiae deletion strains, locus YOR231W, strain MKK1, active compounds read low",0.797 (active)
same,normalized growth,"S. cerevisiae deletion strains, locus YOR265W, strain rbl2, active compounds read low",0.944
same,normalized growth,"S. cerevisiae deletion strains, locus YOR270C, strain vph1, active compounds read low",0.846
same,normalized growth,"S. cerevisiae deletion strains, locus YOR290C, strain snf2, active compounds read low",0.902
same,normalized growth,"S. cerevisiae deletion strains, locus YOR316C, strain cot1, active compounds read low",0.98
same,normalized growth,"S. cerevisiae deletion strains, locus YPL051W, strain arl3, active compounds read low",0.873 (active)
same,normalized growth,"S. cerevisiae deletion strains, locus YPL078C, strain atp4, active compounds read low",0.897
same,normalized growth,"S. cerevisiae deletion strains, locus YPL106C, strain sse1, active compounds read low",0.866
same,normalized growth,"S. cerevisiae deletion strains, locus YPL240C, strain hsp82, active compounds read low",0.918 (active)
same,normalized growth,"S. cerevisiae deletion strains, locus YPL241C, strain CIN2, active compounds read low",0.967
same,normalized growth,"S. cerevisiae deletion strains, locus YPL256C, strain CLN2, active compounds read low",0.818 (active)
same,normalized growth,"S. cerevisiae deletion strains, locus YPR119W, strain clb2, active compounds read low",0.966
same,normalized growth,"S. cerevisiae deletion strains, locus YPR141C, strain kar3, active compounds read low",0.948
same,normalized growth,"S. cerevisiae deletion strains, locus YPR163C, strain tif3, active compounds read low",0.995
same,normalized growth,"S. cerevisiae deletion strains, locus YPR167C, strain met16, active compounds read low",0.956
same,normalized growth,"S. cerevisiae deletion strains, strain wtn01, active compounds read low",0.967
same,normalized growth,"S. cerevisiae strains, strain wild type, active compounds read low",0.978
